Laboratory results reported in PubChem BioAssay.

Legend:
[1] = target: Tumor necrosis factor receptor superfamily member 10B (Homo sapiens) (UniProt O14763); test: caspase-8 TRAIL sensitization, hit retest, confirmation, cell-based, NB7+caspase-8, with/without TRAIL, luminescence panel (AID 651596); settings: NB7 neuroblastoma + caspase-8, TRAIL sensitization, luminescence viability, with TRAIL, mean of runs, at 10 µM, stronger effect = higher value
[2] = as above; settings: NB7 neuroblastoma + caspase-8, without TRAIL, luminescence viability, without TRAIL, mean of runs, at 10 µM

Sequence of Tumor necrosis factor receptor superfamily member 10B (Homo sapiens) (O14763 whole entry, looked up): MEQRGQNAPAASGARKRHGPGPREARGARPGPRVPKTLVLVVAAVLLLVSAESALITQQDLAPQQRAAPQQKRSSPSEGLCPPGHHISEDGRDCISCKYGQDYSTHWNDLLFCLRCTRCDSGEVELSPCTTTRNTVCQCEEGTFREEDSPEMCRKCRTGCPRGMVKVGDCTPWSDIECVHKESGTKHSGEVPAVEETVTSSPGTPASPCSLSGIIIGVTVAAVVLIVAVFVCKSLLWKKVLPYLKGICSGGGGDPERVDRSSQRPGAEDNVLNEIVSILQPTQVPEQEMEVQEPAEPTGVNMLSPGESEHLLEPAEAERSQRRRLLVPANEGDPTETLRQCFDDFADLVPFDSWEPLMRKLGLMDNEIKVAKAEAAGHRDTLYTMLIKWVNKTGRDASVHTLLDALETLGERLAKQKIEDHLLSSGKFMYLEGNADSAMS

Structure (SMILES)	activity [1]	activity [2]
Cc1ccc(C(=O)Nc2ccc3c(c2)OCCO3)c(Cl)c1	92.3%	90.8%
CCc1ccc(C(=O)Nc2cc(C)ccc2F)s1	-9.2%	27.4%
O=[N+]([O-])c1ccc(-c2nc(C(Cl)Cl)c3ccccc3n2)cc1	56.8%	96.3%
CN(C)c1ccc(/C=N/NC(=O)c2ccccn2)cc1	74.7%	65.2%
COc1ccc(N2Cc3ccccc3C2=O)cc1	67%	62.5%
COc1cccc(C(=O)Oc2c(CN3CCOCC3)cc(Cl)c3cccnc23)c1	49%	60.3%
O=C(Nc1ccc(N2CCN(C(=O)c3cccs3)CC2)cc1)c1ccc([N+](=O)[O-])o1	86.7%	99.8%
CCc1nn2cc(-c3ccccc3)nc2s1	79.7%	78.6%
O=C(c1ccncc1)N(Cc1cc2ccccc2[nH]c1=O)C1CCCCC1	72.5%	78.4%
COc1ccc(S(=O)(=O)N2CCN(c3ccc4nnc(-c5ccccc5)n4n3)CC2)cc1	58%	66.5%
Cc1cc(C)n(-c2nc(Nc3ccccc3C(F)(F)F)nc(-n3nc(C)cc3C)n2)n1	51.8%	71.9%
O=C(N/N=C/c1ccc[nH]1)c1ccc(COc2cccc3cccnc23)cc1	71.5%	90.3%
COc1ccc(C=C2CCc3ccccc3C2=O)cc1	90.9%	91.4%
Cc1cc(NC2CCCC2)n2ncc(-c3ccccc3)c2n1	69.1%	69.1%
COc1ccc(/C(N)=N/OC(=O)c2ccc3c(c2)OCO3)cc1OC	94.2%	95.1%
O=C(COc1cc(F)ccc1[N+](=O)[O-])Nc1cc(S(=O)(=O)N2CCCC2)ccc1Cl	26.4%	2.77%
N/C(Cc1ccc(Cl)cc1)=N\OC(=O)c1ccc2ccccc2c1	98.5%	95%
NC(c1csc(NC(=O)Nc2ccc(OC(F)(F)F)cc2)n1)C1CCCCC1 (stereo unspecified)	63.7%	92.2%
Cc1cccc(NC(=O)CCc2ccc(N3C(N)=NC(N)=NC3(C)C)cc2)c1	81.3%	80.4%
O=C(Oc1cccc(/C=N/NC(=O)c2ccccn2)c1)c1ccc([N+](=O)[O-])cc1	42.9%	20.2%
CCCCCCCCCCCCCCCC[N+](C)(C)Cc1ccc(F)cc1	80.7%	74.2%
C=C(C)CSc1nnc2n(C)c(=O)c3c4c(sc3n12)CCC4	61.6%	63.9%

Structure (SMILES)	activity [1]	activity [2]
O=C(Nc1ncc(Cc2ccccc2)s1)c1cccs1	74.1%	75%
N/C(CCS(=O)(=O)c1ccc(Cl)cc1)=N\OC(=O)c1ccccc1C(F)(F)F	94.2%	93.6%
O=C(Nc1cccc(Cl)c1)c1nc[nH]c1C(=O)NCCCNC(=O)c1[nH]cnc1C(=O)Nc1cccc(Cl)c1	45.5%	77.4%
CC(=O)c1ccccc1OCC(O)CN1CCN(CCN2C(=O)c3cccc4cccc(c34)C2=O)CC1 (stereo unspecified)	45.6%	16.4%
CCN1CCN(Cc2ccc(NC(=O)c3cc(NC(=O)c4cncc(-c5ccc(C#N)cc5)c4)cc(OC)c3)cc2C(F)(F)F)CC1	58%	98.7%
Cc1cccc(C(=O)Nc2ccc(C(=O)Nc3ccc(O)cc3)cc2)c1	79.9%	89.1%
Brc1ccc(-c2nnc3sc(CN4CCC5(CC4)OCCO5)cn23)cc1	68.3%	61.4%
Nc1nc(N)c2cc(Sc3ccc(Cl)cc3)ccc2n1	70.7%	75.5%
Cc1ccc2cc(/C=N/Nc3nc4ccccc4[nH]3)c(Cl)nc2c1	88.2%	83.6%
CCOC(=O)c1cn(-c2ccc(F)c(F)c2F)c2c(F)c(F)c(F)cc2c1=O	64%	41.5%
Cc1ccsc1C(=O)Nc1nc2ccccc2[nH]1	82%	85.7%
NC(=O)c1c(NC(=O)c2cc3ccccc3o2)sc2c1CCC2	56%	42.8%
O=C(Nc1ccc(N2CCCC2)c(Cl)c1)c1ccco1	43.3%	27%
COc1ccc(-c2nc3ccccc3c(=O)[nH]2)cc1	73.8%	77.5%
CCCCc1ccc(NC(=O)c2ccc(N(C)S(C)(=O)=O)cc2)cc1	25.8%	19.9%
Cc1nc(-c2ccc(NC(=O)c3cccs3)cc2)cs1	83.1%	83.7%
Cc1ccc(C(C#N)=Cc2ccc3c(c2)OCO3)cc1	68.5%	65.2%
CCC[C@H](CN[C@@H](CNC)[C@H](C)CC)NCCc1cc(C(F)(F)F)cc(C(F)(F)F)c1	65.7%	96.1%
O=c1c2ccccc2oc2ccc(-c3ccc4cc[nH]c4c3)cc12	36.5%	35.8%
CCN1CCN(c2c(Cl)cccc2NC(=O)c2ccc([N+](=O)[O-])o2)CC1	52.3%	61.3%
CC1(C)Cc2c(sc(NC(=O)COc3cccc4ccccc34)c2C#N)C(C)(C)N1	85.3%	94.1%
O=C(N/N=C/c1cn(-c2ccccc2)nc1-c1cc2ccccc2o1)c1cccnc1	61.2%	50.2%

Structure (SMILES)	activity [1]	activity [2]
CC(C)N(Cc1ccccc1)C(=O)COC(=O)c1cnc(Cl)c(Cl)c1	81.2%	72%
COc1cccc(NC(=O)n2ncc3c(C)cccc32)c1	67.7%	64.3%
O=C(Nc1nnc(-c2ccccc2)o1)NC1CCCCC1	34.9%	55.4%
c1cncc(-c2nc3cc4ccccc4cc3[nH]2)c1	66.7%	57.3%
Cc1ccc(Nc2nc(NCc3ccco3)c3ccccc3n2)cc1	41.2%	45.6%
COc1cccc(/C=C/C(=O)Nc2ccc3c(c2)OCCO3)c1OC	83.7%	82%
O=C(CSc1nnc(NC(=O)c2ccc3c(c2)OCO3)s1)NCc1ccco1	85.4%	83.7%
COc1ccc(-c2ccc(SC)nn2)cc1	88.9%	90.2%
Nc1nc(CCl)nc(Nc2ccc3ccccc3c2)n1	99.1%	97.8%
COc1cc(C2CC(c3cccs3)=NN2C(=O)CCl)ccc1OC(F)F (stereo unspecified)	99.5%	99.5%
Nc1nc2ccccc2n1C(=O)c1ccc(F)cc1	91.5%	91%
COc1ccc(C2C(C(=O)N3CCN(c4ccccc4)CC3)c3ccccc3C(=O)N2C)cc1OC (stereo unspecified)	71.8%	64.5%
CC(=O)c1sc(NC(=O)c2ccc(C(C)(C)C)cc2)nc1C	30.1%	35.9%
C=CCn1c2ccccc2c(=O)c2cc(C#CC3(O)CCCCC3)ccc21	83.7%	79.7%
O=C(CC(Nc1ccc(Cl)cc1)C(=O)O)c1ccccc1 (stereo unspecified)	60.6%	73.2%
CCCc1cc(=O)[nH]c(SCC(=O)Nc2sc(C(N)=O)c(C)c2C(=O)OCCOC)n1	84.6%	86.4%
Fc1ccc(-c2nc3n(n2)Cc2ccccc2-3)cc1	54%	55.6%
CC(=O)CSc1ccc(-c2nc3ccccc3[nH]2)cn1	92.1%	92.5%
COc1ccc(-c2ccc3c(c2)S(=O)(=O)c2cccc(C(=O)NCCOc4ccccc4Cl)c2C3=O)cc1OC	91.2%	77.8%
O=C(NNc1nc(=O)c2cccnc2s1)c1ccccc1O	45.7%	43.9%
CCc1ccc(NC(=O)c2cnn3ccccc23)cc1	59.4%	58.6%
Fc1ccc(/C=N/Nc2nc(-c3cccnc3)nc3ccccc23)cc1	50.8%	19.2%

Structure (SMILES)	activity [1]	activity [2]
C(=N\Nc1nncc2ccccc12)/c1ccccc1	88.2%	87.7%
C/C(=N\NC(=O)c1ccc2ccccc2c1)c1cccs1	60.5%	67.2%
CC(C)c1ccc(/C=c2\sc3n(c2=O)C(N)=C(C#N)C(c2ccc(C(C)C)cc2)C=3C(N)=O)cc1 (stereo unspecified)	76.7%	77.9%
COC(=O)c1ccc2c(c1)C(C)(C)C(/C=C/c1ccc(O)cc1)=[N+]2C	43.9%	76.1%
COc1cc2c(cc1OC)C(c1cc(Br)ccc1F)N(C(=O)CCl)CC2 (stereo unspecified)	98.6%	98.7%
O=C(Nc1ccc(NC(=O)c2ccco2)nc1)c1ccco1	71.2%	61.5%
O=C(CCl)N(CCc1ccccc1)CCc1ccccc1	99.4%	98.2%
S=c1[nH]ncn1/N=C/c1ccc(N2CCOCC2)cc1	62%	59.8%
O=C(NC(=S)Nc1ccc(Cl)cn1)c1cccs1	79.4%	76.3%
COc1ccc(-c2csc(NC(=O)C3CCN(c4ncnc5sc(C)c(C)c45)CC3)n2)cc1OC	84.3%	62.9%
CCOc1ccc(C(=O)Nc2cc(C)on2)cc1	64.9%	61.7%
Cc1ccc2nc(-c3ccncc3)cc(C(=O)Nc3ccncc3)c2c1	19.9%	6.6%
O=C1Nc2cc(C(=O)NCCN3CCCCCC3)ccc2S/C1=C/c1ccccc1F	82.5%	96%
Cc1ccc(CNc2nc3ccccc3n2C)cc1	59.8%	53.8%
Cn1c(=O)n(CCc2ccccc2)c(=O)c2c1nc1n2CCCN1CCc1ccccc1	21.1%	24.9%
CN(C(=O)c1ccco1)c1nc2c(s1)CCCC2	58.4%	60.5%
CCN1CCN(CCCNC(=O)c2ccc3c(c2)NC(=O)/C(=C\c2cccc(C)c2)S3)CC1	41.4%	89.2%
CC(C)c1onc(C(=O)N2CCN(c3ccc(F)cc3)CC2)c1[N+](=O)[O-]	78.8%	87.6%
Cc1nc(N)nc(N)c1/C=C/C(C)(C)c1ccc(Cl)cc1	54.5%	61.7%
Nc1nnnn1/N=C/C(Br)=C/c1ccccc1	68.6%	88.8%
COn1c(SCc2ccccc2)nc2ccccc2c1=O	65.3%	59.9%
Cc1ccc(/C=C/C2=NN(C)C(=O)CC2)cc1	46.6%	40.1%
